The record followed here is PubChem BioAssay (NCATS).

Assay [1] is described as follows: Primary qHTS for inhibitors of nuclear receptor binding SET domain protein 2 (NSD2) in an RCH-ACV wild type WT cells (2C) (AID 1645877). For activity change, negative = cell killing: % is set by controls: 0 for no effect and ±100 for the full control effect. Note: nearly all actives have a fitted effect of over 70% in size. Note: potency is the fitted concentration of half-maximal effect. For orientation: In qHTS, concentration-response curves come from the screen itself.
In assay [2] the target is Glutathione peroxidase 1 (Homo sapiens) (UniProt P07203). Description: Primary qHTS Assay for Inhibitors of Recombinant Selenoprotein Glutathione Peroxidase 1 (GPX1) (AID 1845191). For activity, negative = inhibition: % is set by controls: 0 for no effect and ±100 for the full control effect. Note: nearly all actives have a fitted effect of over 65% in size. In a few lines:
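GR-coupled readout: NADPH consumption tracked by fluorescence, ex 340/em 450 nm, at t=0 and after 15 min at RT. Final mix 10 nM GPX1, 1 mM GSH, 0.5 mM CHP, 0.5 mM NADPH, 100 nM GR, 0.01% BSA, following 30 min enzyme–compound preincubation.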

Assay [3] has as its target Phospholipid hydroperoxide glutathione peroxidase GPX4 (Homo sapiens) (UniProt P36969). Description: Primary qHTS Assay for Inhibitors of Recombinant Selenoprotein Glutathione Peroxidase 4 (GPX4) (AID 1845192). For activity change, negative = inhibition: series mostly up to about 50 µM; % is set by controls: 0 for no effect and ±100 for the full control effect. Note: nearly all actives have a fitted effect of over 65% in size. The gist of the method:
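Steps: GPX4 plus compound, 30 min RT; add GR/GSH/NADPH master mix; start with cumene hydroperoxide; read 340/450 nm fluorescence at 0 and 15 min. Finals were 200 nM GPX4, 1 mM GSH, 0.5 mM CHP, 0.5 mM NADPH, 100 nM GR.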

The target in assay [4] is Luciferin 4-monooxygenase (Photinus pyralis) (UniProt P08659). Description: Primary firefly luciferase (FLuc) qHTS assay for identification of artifact compounds. (AID 1845220).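 For activity change, negative = inhibition: series mostly up to about 54 µM; plate controls were DMSO vehicle for no effect and no enzyme for full effect.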 Note: nearly all actives have a fitted effect of over 60% in size. In a few lines: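 Enzymatic FLuc inhibition assay: compounds pre-exposed to luciferin/ATP (10 uM each) for 15 min, then purified P. pyralis enzyme at 10 nM added. Read-out: luminescence at 5 min.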

Assay [5] can be described thus: Primary fluorescence-based thiol-reactive (MSTI) qHTS assay for identification of artifact compounds. (AID 1845221).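 For activity change, negative = thiol reactive: series mostly up to about 54 µM; thiol-reactive compounds lower the probe fluorescence signal.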 Note: nearly all actives have a fitted effect of over 65% in size. Note: potency is the fitted concentration of half-maximal effect. In a few lines:
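In PBS pH 7.4 with 2% DMSO, each compound met 4 uM MSTI for one hour at ambient temperature, shielded from light, before fluorescence detection.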

For assay [6], the system named is Nanoluciferase (engineered Oplophorus gracilirostris luciferase). Description: Primary Nanoluciferase (NLuc) qHTS assay for identification of artifact compounds. (AID 1845222).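 Note: NLuc secreted into diluted conditioned medium of S16 cells; series mostly up to about 54 µM; 0% = DMSO and -100% = no enzyme.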 In a few lines:
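S16 cell supernatant NLuc, 1:55; cpds qHTS; 15 min RT dark; Nano-Glo substrate 1:100, 5 min; luminescence; Hill fit of % inhibition.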

Assay [7] in a line: Primary redox qHTS assay for identification of artifact compounds. (AID 1845223).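 Note: 0% = DMSO and 100% = reference compound.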 In a few lines: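 Redox-cycling detection via DTT (250 uM final) oxidation coupled to Amplex Red (25 uM)/HRP (250 mU/mL) in HBSS. 15 min preincubation plus 30 min after DTT, room temperature. Ex/Em 525/598 nm; 4-parameter Hill fit against DMSO and 10 uM DA3003.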

Values without a mark were called inactive. Inconclusive results are not listed. The source made the active and inactive calls. Calls come from the whole dose curve; as a rule, active = well fitted curve in the direction sought with a large enough effect; inconclusive = small, poorly fitted or top-dose-only effect, or another doubt; inactive = no such curve, though single readings can be large; an effect the other way counts as inactive or inconclusive.

Chain of Glutathione peroxidase 1 (Homo sapiens) (P07203 whole entry, looked up): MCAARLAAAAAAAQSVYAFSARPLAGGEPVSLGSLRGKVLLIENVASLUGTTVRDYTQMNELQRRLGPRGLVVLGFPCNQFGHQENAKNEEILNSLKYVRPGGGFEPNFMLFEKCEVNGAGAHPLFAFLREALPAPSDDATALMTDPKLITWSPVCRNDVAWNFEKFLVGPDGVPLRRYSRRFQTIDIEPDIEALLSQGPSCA
Chain of Phospholipid hydroperoxide glutathione peroxidase GPX4 (Homo sapiens) (P36969 whole entry, looked up): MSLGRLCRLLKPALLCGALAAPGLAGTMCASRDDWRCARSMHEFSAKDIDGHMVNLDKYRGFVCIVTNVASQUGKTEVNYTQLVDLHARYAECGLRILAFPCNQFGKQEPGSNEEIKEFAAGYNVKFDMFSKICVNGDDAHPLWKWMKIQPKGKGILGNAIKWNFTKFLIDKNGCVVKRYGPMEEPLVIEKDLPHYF

On to `CCC(=O)O[C@H]1C(C)(C)[C@H]([C@@H](O)C(=O)OC)[C@]2(C)C(=O)[C@@]1(O)[C@H]1O[C@]13C1CC(=O)O[C@@H](c4ccoc4)[C@]1(C)CCC32` (stereo not given in full), for which the Potency entry in assay [1], in assay [2], in assay [3], in assay [4], in assay [5] and in assay [6] was “inactive” in each case. Further, the Potency entry in assay [7] was “inactive”.
For the compound `Cc1[nH]c2ccccc2c1CCNC(=O)c1ccccc1F`, the Potency entry in assay [1], in assay [2], in assay [3], in assay [4], in assay [6] and in assay [7] was “inactive” throughout. In addition, in assay [5], the Potency is 4.23 µM (active).
Consider `C=C1C(OC(=O)/C(C)=C\C)[C@@]23CCC4[C@@](C)(CCC[C@@]4(C)C(=O)O)C2CC[C@H]1C3OC(C)=O` (stereo not given in full), for which the Potency entry in assay [1], in assay [2], in assay [3], in assay [4], in assay [5] and in assay [6] was “inactive” in each case. Further, the Potency result in assay [7] was “inactive”.
Take `C[C@H]1[C@H](O)O[C@@H]2O[C@@]3(C)CC[C@H]4[C@H](C)CC[C@@H]1[C@@]24OO3`: in assay [1], the Potency was 0.833 µM (active). For the same compound, the Potency result in assay [2], in assay [3], in assay [4], in assay [5], in assay [6] and in assay [7] was “inactive” throughout.
Take `CC1CCC2(C(=O)O)CCC3(C)C(=CCC4C5(C)CCC(OC(=O)/C=C/c6ccccc6)C(C)(C)C5CCC43C)C2C1C` (stereo not given): the Potency entry in assay [1], in assay [2], in assay [3], in assay [4], in assay [5] and in assay [6] was “inactive” in each case. Moreover, the Potency result in assay [7] was “inactive”.
For `COc1ncc2cc(C(=O)Nc3cc(C(=O)NCc4cccc(Cl)c4)ccc3Cl)c(=O)[nH]c2n1`, the Potency in assay [1] was 5.8 µM (active). For the same compound, the Potency result in assay [2], in assay [3], in assay [4], in assay [5], in assay [6] and in assay [7] was “inactive” in each case.
Regarding `CC(=O)/C=C/[C@H]1[C@](C)(O)[C@@H](O)[C@H](OC(C)=O)C2C(C)(C)CCC[C@@]21C` (stereo not given in full), the Potency result in assay [1], in assay [2], in assay [3], in assay [4], in assay [5] and in assay [6] was “inactive” in each case. Moreover, the Potency entry in assay [7] was “inactive”.
In the case of `CCCCCCOc1cc2c(cc1N(C)c1ncc(C(=O)O)cn1)C(C)(C)CCC2(C)C`, the Potency entry in assay [1], in assay [2], in assay [3], in assay [4], in assay [5] and in assay [6] was “inactive” each time. Further, the Potency entry in assay [7] is “inactive”.
Turning to `C[C@H]1CC[C@@H]2N(C1)C[C@@H]1[C@H]([C@@H](O)[C@H](O)[C@]3(O)[C@H]1C[C@@]14OC5(O)[C@@H](C[C@@H](O)[C@@H]31)[C@]4(C)CC[C@@H]5O)[C@]2(C)O`, the Potency result in assay [1], in assay [2], in assay [3], in assay [4], in assay [5] and in assay [6] was “inactive” throughout. Moreover, the Potency entry in assay [7] was “inactive”.
`C/C1=C\CC[C@]2(C)O[C@@H]2[C@H](O)[C@H](C(C)C)[C@H](OC(=O)/C=C/c2ccccc2)C1`: the Potency entry in assay [1], in assay [2], in assay [3], in assay [4], in assay [5] and in assay [6] was “inactive” throughout. In assay [7], the Potency result is “inactive”.
In the case of `CN(C)C(=O)NC1CCC(CCN2CCN(c3cccc(Cl)c3Cl)CC2)CC1` (stereo not given), the activity change, negative = cell killing in assay [1] is 2.1% [at 9.23 µM]. In addition, the Potency result in assay [2] and in assay [3] was “inactive” throughout. Moreover, in assay [4], the activity change, negative = inhibition was 2.95% [at 11.6 µM]. Besides, the activity change, negative = thiol reactive in assay [5] was 20.5% [at 11.5 µM]. In addition, the activity, negative = inhibition in assay [6] is -1.17% [at 11.6 µM]. Also, in assay [7], the redox activity (% of DA3003) is -4.67% [at 11.5 µM].
`C[C@H](N)C(=O)N[C@@H](Cc1ccc(O)cc1)C(=O)N1CCC[C@H]1C(=O)NCC(=O)N[C@@H](CCCCN)C(=O)N[C@@H](Cc1ccccc1)C(N)=O`: the outcome in assay [1] was “inactive [at 9.23 µM]”. Moreover, the values for the activity, negative = inhibition in assay [2] and in assay [6] were 0.372% [at 9.52 µM] and 4.39% [at 11.6 µM], respectively. Also, the activity change, negative = inhibition was -6.9% [at 9.73 µM] in assay [3] and 3.15% [at 11.6 µM] in assay [4]. Moreover, the activity change, negative = thiol reactive in assay [5] is -3.19% [at 11.5 µM]. The redox activity (% of DA3003) in assay [7] was -3.11% [at 11.5 µM].
On to `O=C(CC1C(=O)Nc2ccccc21)OC[C@H]1O[C@@H](OCCc2ccc(O)cc2)[C@H](O)[C@@H](O)[C@@H]1O` (stereo not given in full), for which the Potency entry in assay [1], in assay [2], in assay [3], in assay [4], in assay [6] and in assay [7] was “inactive” throughout. Moreover, the Potency in assay [5] was 9.22 µM (active).
With `CC1=C(C)C(=O)OC(C(C)C2CCC3C4C5OC5C5(O)CC(OC6OC(CO)C(OC7OC(C)C(O)C(O)C7O)C(O)C6O)CC(O)C5(C)C4CCC23C)C1` (stereo not given), the Potency result in assay [1], in assay [2], in assay [3], in assay [4], in assay [5] and in assay [6] was “inactive” each time. In addition, the Potency result in assay [7] is “inactive”.
With `NC(=O)[C@H]1CCS[C@@H]2C[C@]3(CCCN3C(=O)Cc3ccc(NC(=O)COc4ccc(Cl)cc4Cl)cc3)C(=O)N12`, the Potency in assay [1] was 5.25 µM (active). Further, the Potency entry in assay [2], in assay [3], in assay [4], in assay [5], in assay [6] and in assay [7] was “inactive” in each case.
